Bioassay records (PubChem BioAssay)
HTRA1 inh: HTRA1 (human) protease inhibition | Q92743 | recombinant HTRA1, FP-rhodamine activity-based probe, fluorescence polarization | inhibition, % at 5.96 µM | hit rate 0.5% among 340,000; in the data active = inhibition above about 36%
Target sequence (Q92743 whole entry, looked up): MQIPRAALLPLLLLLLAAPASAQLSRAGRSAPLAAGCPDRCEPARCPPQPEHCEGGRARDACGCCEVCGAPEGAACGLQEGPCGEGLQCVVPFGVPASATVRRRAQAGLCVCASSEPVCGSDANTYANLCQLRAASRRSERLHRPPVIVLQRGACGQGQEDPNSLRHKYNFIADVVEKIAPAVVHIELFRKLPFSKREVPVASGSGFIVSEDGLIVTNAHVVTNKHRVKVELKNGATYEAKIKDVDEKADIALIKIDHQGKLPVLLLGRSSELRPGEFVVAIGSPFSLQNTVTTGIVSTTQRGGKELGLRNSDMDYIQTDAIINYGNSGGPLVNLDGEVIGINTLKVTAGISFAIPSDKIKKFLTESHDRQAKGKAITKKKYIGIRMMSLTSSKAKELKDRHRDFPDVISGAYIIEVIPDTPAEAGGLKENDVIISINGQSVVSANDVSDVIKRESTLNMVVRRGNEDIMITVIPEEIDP
pPAFAH FP inh: inhibitors of human plasma PAF acetylhydrolase (pPAFAH). AID 463082. recombinant pPAFAH, FP-rhodamine probe fluorescence polarization. hit rate 1.5% among 330,000. inhibition, % at 3.39 µM;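 active = inhibition above the mean inhibition across the screen plus 3 SD, cut at about 25% in these data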;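 note: inhibitors block binding of the rhodamine activity-based probe so polarization drops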
PAFAH2 FP inh: inhibitors of human PAFAH2 | recombinant PAFAH2, FP-rhodamine activity probe, fluorescence polarization | Q99487 | hit rate 0.99% among 340,000 | inhibition, % at 3.39 µM;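 active = inhibition above the mean over all tested compounds plus 3 SD, cut at about 30% in these data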;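 note: inhibitors block probe labeling of enzyme so polarization drops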
PAFAH1B2 inh: blocks human PAF acetylhydrolase 1b catalytic subunit 2 | recombinant PAFAH1B2, FP-rhodamine activity probe, fluorescence polarization | inhibition, % at 3.39 µM | hit rate 1.2% among 340,000;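 active = inhibition above the mean of all tested compounds plus 3 SD, cut at about 24% in these data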
DAGLB inhibitor: diacylglycerol lipase beta (human) inhibition; hit rate 0.059% among 340,000; Q8NCG7; inhibition, % at 5.17 µM; HEK293T DAGLB membrane lysate, EnzChek fluorogenic substrate; in the data active = inhibition above about 34%
PAFAH1B3 FP inh: inhibitors of human PAFAH1B3 | Q15102 | recombinant PAFAH1B3, FP-rhodamine probe, fluorescence polarization | inhibition, % at 3.39 µM | hit rate 0.28% among 340,000;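 active = inhibition above the screen-wide average of all tested compounds plus 3 SD, cut at about 25% in these data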
Target sequence (Q15102 whole entry, looked up): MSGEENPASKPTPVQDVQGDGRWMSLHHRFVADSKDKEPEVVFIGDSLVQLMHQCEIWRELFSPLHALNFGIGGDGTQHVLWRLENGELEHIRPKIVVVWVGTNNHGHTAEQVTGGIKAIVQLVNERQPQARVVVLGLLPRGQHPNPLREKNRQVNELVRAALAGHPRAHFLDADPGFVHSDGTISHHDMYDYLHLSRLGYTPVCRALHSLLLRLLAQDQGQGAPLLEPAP
PAFAH2 FP conf: confirmation of human PAFAH2 inhibitors. shares compounds with PAFAH2 FP inh. recombinant PAFAH2, FP-rhodamine activity probe, fluorescence polarization. inhibition, % at 3.39 µM. hit rate 65% among 2,300. AID 493030;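 active = mean inhibition over three repeats above a set limit taken from the earlier primary screen, cut at about 30% in these data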;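 note: inhibitor blocks binding of rhodamine activity probe so polarization falls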
Of the large screens only hits and unclear results are named; the others gave an inactive call (follow-up assays come after a bar, where shown). Rows were chosen to be rich in hits. Some 2.8% of all compounds tested hit in one or more screens of this group.

O=C1CC2(CCN(C(=O)C3CC(=O)N(c4ccc(F)cc4)C3)CC2)Oc2ccccc21 (stereo not given)	none
Cc1ccc(S(=O)(=O)N(C)C)cc1NC(=O)COC(=O)c1ccc2c(c1)NC(=O)CS2	PAFAH2 FP inh 51.9 | PAFAH2 FP conf 43.0
CCOC(=O)c1sc(Nc2ccc(F)cc2)nc1C	none
O=C(COC(=O)/C=C/c1ccccc1)NCCc1ccc(F)cc1	PAFAH2 FP inh 61 | PAFAH2 FP conf 42
NS(=O)(=O)c1cc2c(cc1Cl)NC(CSCc1ccccc1)=NS2(=O)=O	PAFAH2 FP inh 34 | PAFAH2 FP conf inactive
C/C(CC(=O)Nc1ccc(N(C)C)cc1)=N\NC(=O)C(=O)NCc1ccccc1	PAFAH2 FP inh 46 | PAFAH2 FP conf inactive
CCN(CC)c1ccc(C(=O)Nc2cccc(F)c2)cc1	PAFAH2 FP inh 37.6 | PAFAH2 FP conf 42.4
Nn1c(Cc2ccccc2)nc2cc(Cl)ccc2c1=O	none
Cc1cccc(C(=O)NNC(=O)c2ccccc2O)c1	PAFAH2 FP inh 35.0 | PAFAH2 FP conf inactive
NC(=O)C1CCN(C(=O)C2CCN(C(=O)Nc3ccccc3)CC2)CC1	none (no result: pPAFAH FP inh)
CCCn1c(CCC(=O)O)ccc1-c1ccc(OC)cc1	none
Nc1[nH]n2c(=O)c3c(nc2c1N=Nc1ccc(Cl)cc1)CCCC3	PAFAH2 FP inh 40 | PAFAH2 FP conf inactive
O=C(NCc1nc2ccccc2[nH]1)C1=C[C@H](C2CC2)C[C@H](OCc2ccc(CO)cc2)O1	none
Cc1cc(C)c2c(CN3CCN(Cc4ccccc4)CC3)cc(=O)oc2c1	none (no result: pPAFAH FP inh)
Cc1ccsc1C(=O)OCC(=O)Nc1cccc(S(=O)(=O)N2CCOCC2)c1	PAFAH2 FP inh 76.8 | PAFAH2 FP conf 57.9
NC(=O)c1ccc(NC(=O)CS(=O)(=O)c2cn(CC(=O)N3CCCCC3)c3ccccc23)cc1	none
Cc1c(C(c2cccc(Br)c2)c2c(C)n(C)n(-c3ccccc3)c2=O)c(=O)n(-c2ccccc2)n1C	PAFAH2 FP inh 38.7 | PAFAH2 FP conf inactive
COc1ccc(/C=C/C(=O)OCC(=O)NCCC2=CCCCC2)cc1	PAFAH2 FP inh 65 | PAFAH2 FP conf 53
Cc1cc(=O)[nH]c(N=N/C(=N/Nc2ccc(O)cc2)c2ccccc2)n1	none
COC(CNC(=O)c1coc2nc3ccccc3nc12)OC	none
Cc1c(NS(=O)(=O)c2cc(C(=O)NCc3cccc(Cl)c3)ccc2Cl)c(=O)n(-c2ccccc2)n1C	none (no result: pPAFAH FP inh)
O=C(O)COc1ccccc1/C=C1\SC(=S)N(/N=C/c2ccccc2O)C1=O	PAFAH2 FP inh 41.9 | PAFAH2 FP conf 31.9
CN(C(=O)COC(=O)c1ccc2c(c1)OCO2)C1CCCCC1	PAFAH2 FP inh 66.7 | PAFAH2 FP conf 67.1
COCCNC(=O)CN(C(=O)CCC(=O)Nc1ccccn1)c1ccccc1OC	none
CC(C)[C@H](NS(=O)(=O)c1ccccc1)C(=O)Nc1ccccc1N1CCOCC1	none
Cc1ccc(C(=O)OCC(=O)NN2C(=O)NC3(CCC(C)CC3)C2=O)cc1 (stereo not given)	PAFAH2 FP inh 74 | PAFAH2 FP conf 54
COc1cccc(NC(=O)COC(=O)C2CCCCC2)c1	PAFAH2 FP inh 82.1 | PAFAH2 FP conf 63.2
COc1ccc(/C(N)=N/OC(=O)CC2CCCCC2)cc1	none
Cc1ccccc1SCC(=O)NCC1(N2CCCCC2)CCCCC1	none (no result: pPAFAH FP inh, PAFAH2 FP inh, PAFAH1B2 inh, PAFAH1B3 FP inh)
CCC1CCCCN1C(=O)CCS(=O)(=O)c1ccc2c(c1)CCN2C(C)=O (stereo not given)	none
O=C(COC(=O)c1ccccc1)NC1CCCCCC1	PAFAH2 FP inh 86.3 | PAFAH2 FP conf 78.2
CCN(CC)S(=O)(=O)c1ccc(O)c(C(=O)OCC(=O)Nc2ccc(OC(F)(F)F)cc2)c1	PAFAH2 FP inh 38.1 | PAFAH2 FP conf inactive
N=C1SCC(=O)N1c1ncc(Cc2ccccc2Cl)s1	none (no result: pPAFAH FP inh)
COc1ccc(CN(C)C(=O)/C=C/c2ccc(S(=O)(=O)N3CCCCCC3)cc2)cc1	none
Cc1ccc(NC(=O)COC(=O)c2cccnc2Cl)cc1S(=O)(=O)N1CCCCC1	PAFAH2 FP inh 52.8 | PAFAH2 FP conf 33.7
Cc1noc(NS(=O)(=O)c2ccc(NC(=O)C(Cl)(Cl)Cl)cc2)c1C	none
CC1CCCN(C(=S)NC2CCCC2)C1 (stereo not given)	none
Clc1ccccc1OCCCCn1ccnc1	none
O=C(COC(=O)c1ccc2c(c1)OCO2)NC1CCCCC1	PAFAH2 FP inh 89.1 | PAFAH2 FP conf 81.9
CC(C)NS(=O)(=O)c1ccc(OCC(=O)NCc2ccco2)cc1	none
Cc1ccc(NC(=O)COC(=O)c2ccn(C)n2)cc1	PAFAH2 FP inh 67.6 | PAFAH2 FP conf 63.0
Cc1ccc(C(=O)Oc2oc(-c3ccco3)nc2C=Nc2ccc(Cl)cc2)cc1	PAFAH2 FP inh 41 | PAFAH2 FP conf inactive
COc1cc(OC)c(C(=O)OCC(=O)NCC2CCCCC2)cc1OC	PAFAH2 FP inh 51.2 (no result: pPAFAH FP inh) | PAFAH2 FP conf 42.9
Cc1ccc(N(C(=O)c2ccc(S(=O)(=O)N3CCCC3)cc2)C2C=CS(=O)(=O)C2)cc1 (stereo not given)	none
O=C(COC(=O)C1C2CC3OC(=O)C1C3C2)Nc1ccc(Br)cc1 (stereo not given)	PAFAH2 FP inh 78.7 | PAFAH2 FP conf 70.8
c1ccc(N2CCN(Cc3ccnc4ccccc34)CC2)cc1	none
CCCNC(=O)[C@H]1N2C(=O)c3c(ccc(OC)c3OC)C2SC1(C)C (stereo not given in full)	none
COc1cc2c(cc1OC)CN(C(=O)C1CCCN1S(=O)(=O)c1ccc(C)cc1)CC2 (stereo not given)	none
CCN(CC)CCCn1c2c(c(SCC(=O)Nc3nc(C)cs3)nc1=O)CCC2	none
O=C(COC(=O)c1ccc(NS(=O)(=O)c2ccc3c(c2)OCCO3)cc1)NC1CC1	PAFAH2 FP inh 63.6 | PAFAH2 FP conf 51.1
CC(C)[C@H](NC(=O)c1ccco1)C(=O)N(C)Cc1c(F)cccc1Cl	none
CCN(CC)S(=O)(=O)c1cccc(C(=O)OCC(=O)C23CC4CC(CC(C4)C2)C3)c1	PAFAH2 FP inh 40.0 | PAFAH2 FP conf inactive
CC(OC(=O)c1ccc(NC(=O)CC#N)cc1)C(=O)Nc1ccc(Oc2ccccc2)cc1 (stereo not given)	none
Cn1nccc1C(=O)OCC(=O)Nc1ccccc1	PAFAH2 FP inh 39.6 (no result: pPAFAH FP inh) | PAFAH2 FP conf inactive
O=C(NC1CCCCC1)c1ccc2c(c1)OCO2	none
N#C/C(=C(/O)CSc1ccccn1)c1nc2ccccc2s1	none
O=C(COC(=O)CC1CC2CCC1C2)Nc1ccc(Cl)c(S(=O)(=O)N2CCOCC2)c1 (stereo not given)	PAFAH2 FP inh 69.4 | PAFAH2 FP conf 58.7
CC1=NN(C(N)=S)C(=O)C1N=Nc1ccc(C)c(Br)c1 (stereo not given)	PAFAH2 FP inh 42 | PAFAH2 FP conf 33
COc1ccc(C(=O)NC(=S)NCc2cccnc2)cc1OC	none
O=C1NC2(CCCCCC2)C(=O)N1Cc1ccccc1Br	none
CC1CCCC(NC(=O)COC(=O)c2ccc3c(c2)OCCO3)C1C (stereo not given)	PAFAH2 FP inh 83.6 | PAFAH2 FP conf 76.5
